This note sets out measurements from PubChem BioAssay.

The nature of experiment [1]: small molecules captured by biotinylated probe aFSTL3 – biochemical, small-molecule microarray, fluorescence 635/667, stem cell growth factor project, primary screen (AID 1064).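 Further: measures binding of the biotinylated anti-FSTL3 antibody to printed compounds.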 Particulars: higher = more signal.
Experiment [2] is described as follows: binders from COS7 lysate, DM2A8 probe, primary screen, torsin A project, cell lysate, small-molecule microarray, fluorescence 635/667 (AID 1065). Particulars: higher = more signal, COS7 lysate expressing mutant human TOR1A.
A short description of experiment [3]: small molecules captured by biotinylated probe aFGF2 – biochemical, small-molecule microarray, fluorescence 635/667, stem cell growth factor project, primary screen (AID 1067).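 Further: measures binding of biotinylated aFGF2 protein to printed compounds on slides; z-score merges feature fluorescence and signal-to-noise across triplicate slides.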 The note with it: higher = more signal.
Experiment [4] is described as follows: small molecules captured by biotinylated probe aFGF10 – biochemical, small-molecule microarray, fluorescence 635/667, stem cell growth factor project, primary screen (AID 1071).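 Further: score merges 667 nm spot intensity and signal to noise from triplicate slides.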 Particulars: higher = more signal.
In experiment [5] the target is Neurogenic locus notch homolog protein 2 (Homo sapiens) (UniProt Q04721). Description: small molecules binding Notch2 protein – biochemical, small-molecule microarray, 635 nm fluorescence, stem cell growth factors, primary screen (AID 1073). Particulars: higher = more signal.
For experiment [6], the target named is Pro-neuregulin-1, membrane-bound isoform (Homo sapiens) (UniProt Q02297). Nature of the experiment: small molecules binding neuregulin-1 protein – biochemical, small-molecule microarray, fluorescence 635/667, psychiatric disease protein project, primary screen (AID 1075).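 Further: score combines 667 nm spot fluorescence with signal to noise.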 The note with it: NRG1 binding, 635 nm fluorescence, higher = more signal.
Experiment [7] deals with Neuregulin-1 EGF-like domain. Nature of the experiment: small molecules binding NRG1 EGF domain – biochemical, small-molecule microarray, 635 nm fluorescence, primary screen (AID 1081).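 Further: binding of the protein to compounds printed on small-molecule microarray slides.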 The note with it: higher = more signal.
The nature of experiment [8]: FRG1 expression reporter modulators in myotubes – cell-based, C2C12 myotubes, firefly/Renilla luciferase, luminescence, FRG1 inhibition for FSHD, primary screen (AID 1084). Particulars: FRG1 promoter luciferase, higher = more signal, called active from +8 up or from −8 down.
Experiment [9] is described as follows: small molecules captured by biotinylated probe aFST – biochemical, small-molecule microarray, fluorescence 635/667, stem cell growth factor project, primary screen (AID 1086).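 Further: score merges 667 nm fluorescence with signal-to-noise of each printed compound spot.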 Particulars: higher = more signal.
Experiment [10] in a line: binders of probe aHhip on microarray, primary screen, stem cell growth factor project, biochemical, small-molecule microarray, fluorescence 635/667 (AID 1087).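 Further: score merges spot fluorescence at 667nm with spot signal to noise ratio.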 The note with it: higher = more signal.
The test system of experiment [11] is PRMT1 (protein arginine N-methyltransferase 1). Description: small molecules binding arginine methyltransferase PRMT1 – biochemical, small-molecule microarray, 635 nm fluorescence, primary screen (AID 1088).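 Further: binding of Prmt1 protein to compounds spotted on small-molecule microarray slides.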 Particulars: higher = more signal.
Experiment [12] in a line: growth effects on S. cerevisiae YJM789 – YJM789 clinical isolate, OD600, 24 h, basal, primary screen (AID 1089).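 Further: growth of clinical yeast isolate S. cerevisiae YJM 789 seeded 1000 cells per well; test concentration not given here.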 Particulars: higher = more signal, called active from +8 up or from −8 down.
The nature of experiment [13]: S. pombe growth modifiers, basal conditions – strain 972, OD600, 24 h, no modulator, primary screen (AID 1090).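 Further: basal condition with compound alone and no growth modifier present; test concentration not given here.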 The note with it: S. pombe 972 growth, higher = more signal, called active from +8 up or from −8 down.
Experiment [14] can be described thus: budding yeast growth modifiers under rapamycin – strain BY4716, OD600, 96 h, primary screen (AID 1091). Further: test concentration not given here. The note with it: S. cerevisiae BY4716 + rapamycin, higher = more signal, called active from +8 up or from −8 down.
Experiment [15] concerns the target Torsin-1A-interacting protein 2 (Homo sapiens) (UniProt Q8NFQ8). Nature of the experiment: small molecules binding lysate-expressed LULL1 – cell lysate, human LULL1 lysate, 635/667 nm fluorescence, primary screen (AID 1092).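 Further: score merges per-feature 667 nm fluorescence with signal-to-noise.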 The note with it: small-molecule microarray, hLULL1 lysate binding, 635 nm fluorescence; higher = more signal.
The nature of experiment [16]: optical density change of DRC41 E. coli – strain DRC41, OD650, 24 h, E. coli filamentation project, primary screen (AID 1093).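 Further: MC1000 strain lacking acrAB efflux and sulA so SOS filamentation is blocked; test concentration not given here.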 Particulars: E. coli DRC41 growth, higher = more signal, called active from +8 up or from −8 down.
The nature of experiment [17]: probe aLefty2 binding to arrayed compounds – biochemical, biotinylated probe, 635/667 nm fluorescence, primary screen (AID 1094).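 Further: score merges spot fluorescence near 667 nm with spot signal-to-noise ratio.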 Particulars: small-molecule microarray, higher = more signal.
For experiment [18], the system named is Noggin (protein binding on small-molecule microarray). Nature of the experiment: small molecules binding Noggin protein – biochemical, 635/667 nm fluorescence, primary screen (AID 1095).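 Further: score merges 667 nm feature fluorescence with signal to noise over triplicate slides.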 The note with it: 635 nm fluorescence, higher = more signal.
Experiment [19] deals with Neurogenic locus notch homolog protein 3 (Homo sapiens) (UniProt Q9UM47). Nature of the experiment: small molecules binding NOTCH3 protein – biochemical, 635/667 nm fluorescence, primary screen (AID 1096). Particulars: small-molecule microarray, 635 nm fluorescence, higher = more signal.
The nature of experiment [20]: probe aEGFR binding to arrayed compounds – biochemical, biotinylated probe, 635/667 nm fluorescence, primary screen (AID 1097).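 Further: probe is a biotinylated anti-EGFR antibody binding compounds printed on slides; score combines fluorescence near 667 nm and signal to noise of each spot.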 The note with it: small-molecule microarray, higher = more signal.

Where “and” joins values, the source holds several entries; their conditions need not be identical. Equal values may be shown once. Calls of active or inactive are those of the source.

Pro-neuregulin-1, membrane-bound isoform (Homo sapiens), sequence (Q02297 whole entry, looked up, the tested form may be a part, canonical isoform): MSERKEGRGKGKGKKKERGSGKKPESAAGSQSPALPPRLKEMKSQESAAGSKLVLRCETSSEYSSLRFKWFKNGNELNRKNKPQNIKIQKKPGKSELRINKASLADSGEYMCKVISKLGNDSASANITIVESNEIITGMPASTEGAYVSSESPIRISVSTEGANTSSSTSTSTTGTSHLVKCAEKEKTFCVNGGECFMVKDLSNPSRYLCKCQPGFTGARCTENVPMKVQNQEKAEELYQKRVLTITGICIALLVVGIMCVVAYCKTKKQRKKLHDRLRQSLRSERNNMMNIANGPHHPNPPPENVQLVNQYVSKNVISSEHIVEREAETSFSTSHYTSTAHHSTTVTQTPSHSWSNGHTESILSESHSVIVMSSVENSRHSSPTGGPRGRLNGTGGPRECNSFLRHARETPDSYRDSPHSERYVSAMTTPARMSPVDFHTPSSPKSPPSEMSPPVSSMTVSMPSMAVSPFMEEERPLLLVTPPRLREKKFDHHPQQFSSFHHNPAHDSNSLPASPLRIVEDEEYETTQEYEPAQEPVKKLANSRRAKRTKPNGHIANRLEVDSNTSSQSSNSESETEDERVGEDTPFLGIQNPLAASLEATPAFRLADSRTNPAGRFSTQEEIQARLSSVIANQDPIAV
Torsin-1A-interacting protein 2 (Homo sapiens), sequence (Q8NFQ8 whole entry, looked up): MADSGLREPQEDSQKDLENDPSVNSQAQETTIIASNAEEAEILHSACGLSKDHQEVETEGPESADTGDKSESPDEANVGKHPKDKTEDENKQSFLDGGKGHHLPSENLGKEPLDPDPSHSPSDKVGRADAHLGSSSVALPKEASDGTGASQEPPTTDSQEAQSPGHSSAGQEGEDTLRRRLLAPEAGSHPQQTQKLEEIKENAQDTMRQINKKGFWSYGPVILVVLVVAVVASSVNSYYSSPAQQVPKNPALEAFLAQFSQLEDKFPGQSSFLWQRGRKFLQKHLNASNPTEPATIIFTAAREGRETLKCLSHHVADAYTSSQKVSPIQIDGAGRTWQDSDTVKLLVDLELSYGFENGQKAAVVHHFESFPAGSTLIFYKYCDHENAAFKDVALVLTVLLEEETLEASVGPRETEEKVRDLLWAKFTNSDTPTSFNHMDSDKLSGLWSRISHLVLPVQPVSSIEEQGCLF
Neurogenic locus notch homolog protein 2 (Homo sapiens), sequence (Q04721 whole entry, looked up, canonical isoform): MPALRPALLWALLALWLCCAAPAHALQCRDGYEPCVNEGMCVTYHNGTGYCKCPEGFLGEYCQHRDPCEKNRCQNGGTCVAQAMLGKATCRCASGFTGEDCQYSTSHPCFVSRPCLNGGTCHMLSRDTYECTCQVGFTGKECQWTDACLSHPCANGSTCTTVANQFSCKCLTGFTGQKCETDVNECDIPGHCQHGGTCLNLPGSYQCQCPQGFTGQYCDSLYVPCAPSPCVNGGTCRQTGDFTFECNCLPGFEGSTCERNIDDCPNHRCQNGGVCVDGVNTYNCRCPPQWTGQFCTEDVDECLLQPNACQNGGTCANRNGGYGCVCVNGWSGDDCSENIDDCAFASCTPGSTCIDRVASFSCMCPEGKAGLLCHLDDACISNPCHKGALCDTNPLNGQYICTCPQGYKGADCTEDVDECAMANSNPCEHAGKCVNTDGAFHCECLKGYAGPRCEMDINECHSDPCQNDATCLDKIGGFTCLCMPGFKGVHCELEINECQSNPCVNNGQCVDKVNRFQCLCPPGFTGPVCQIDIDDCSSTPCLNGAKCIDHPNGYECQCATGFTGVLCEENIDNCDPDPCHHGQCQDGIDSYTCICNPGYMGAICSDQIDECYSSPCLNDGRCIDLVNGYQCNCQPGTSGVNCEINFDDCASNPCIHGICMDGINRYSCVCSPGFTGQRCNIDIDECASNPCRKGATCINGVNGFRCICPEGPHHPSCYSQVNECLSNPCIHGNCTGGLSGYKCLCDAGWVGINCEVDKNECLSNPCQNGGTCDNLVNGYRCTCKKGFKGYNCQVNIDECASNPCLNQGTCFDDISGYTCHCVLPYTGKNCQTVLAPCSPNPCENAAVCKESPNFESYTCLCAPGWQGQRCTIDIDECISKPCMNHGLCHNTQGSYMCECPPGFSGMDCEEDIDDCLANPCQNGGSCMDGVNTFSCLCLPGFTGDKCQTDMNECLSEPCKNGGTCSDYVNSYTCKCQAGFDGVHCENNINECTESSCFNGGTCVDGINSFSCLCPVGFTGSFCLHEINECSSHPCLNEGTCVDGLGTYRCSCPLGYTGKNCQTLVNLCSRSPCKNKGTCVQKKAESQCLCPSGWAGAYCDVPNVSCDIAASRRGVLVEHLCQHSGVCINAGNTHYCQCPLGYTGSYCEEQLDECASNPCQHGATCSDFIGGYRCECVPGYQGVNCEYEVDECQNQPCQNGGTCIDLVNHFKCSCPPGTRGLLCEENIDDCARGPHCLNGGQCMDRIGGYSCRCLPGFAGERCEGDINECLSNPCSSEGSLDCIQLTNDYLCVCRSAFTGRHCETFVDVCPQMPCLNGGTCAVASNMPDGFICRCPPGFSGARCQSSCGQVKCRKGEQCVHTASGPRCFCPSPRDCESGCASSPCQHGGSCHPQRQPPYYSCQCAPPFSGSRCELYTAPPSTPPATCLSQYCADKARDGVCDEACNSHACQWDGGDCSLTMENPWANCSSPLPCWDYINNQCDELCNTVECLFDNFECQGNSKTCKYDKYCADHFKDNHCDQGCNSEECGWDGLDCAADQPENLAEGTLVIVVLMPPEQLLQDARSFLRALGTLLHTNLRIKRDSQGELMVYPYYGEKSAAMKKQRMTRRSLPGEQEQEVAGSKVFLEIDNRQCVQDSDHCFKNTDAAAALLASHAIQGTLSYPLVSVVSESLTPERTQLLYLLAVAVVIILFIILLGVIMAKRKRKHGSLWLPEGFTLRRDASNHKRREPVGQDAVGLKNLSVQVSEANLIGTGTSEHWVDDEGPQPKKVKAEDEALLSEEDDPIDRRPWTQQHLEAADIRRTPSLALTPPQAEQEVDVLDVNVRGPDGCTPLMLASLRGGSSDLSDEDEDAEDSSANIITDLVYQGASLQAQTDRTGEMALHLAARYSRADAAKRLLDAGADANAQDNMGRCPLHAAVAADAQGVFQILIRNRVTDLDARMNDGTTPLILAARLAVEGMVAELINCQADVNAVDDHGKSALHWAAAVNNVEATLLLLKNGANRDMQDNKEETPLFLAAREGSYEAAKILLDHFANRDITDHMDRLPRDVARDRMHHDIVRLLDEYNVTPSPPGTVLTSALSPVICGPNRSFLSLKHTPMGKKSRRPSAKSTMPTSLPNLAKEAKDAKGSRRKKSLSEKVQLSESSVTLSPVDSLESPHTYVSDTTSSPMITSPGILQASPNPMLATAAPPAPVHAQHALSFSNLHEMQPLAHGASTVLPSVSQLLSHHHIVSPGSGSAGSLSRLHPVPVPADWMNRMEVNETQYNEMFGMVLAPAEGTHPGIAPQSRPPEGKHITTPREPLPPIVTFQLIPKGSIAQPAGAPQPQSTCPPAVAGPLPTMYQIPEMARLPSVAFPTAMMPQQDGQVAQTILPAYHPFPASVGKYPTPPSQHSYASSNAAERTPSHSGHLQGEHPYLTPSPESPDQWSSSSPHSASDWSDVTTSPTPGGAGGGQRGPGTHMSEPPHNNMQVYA

In the case of `Cc1ccc(S(=O)(=O)N[C@H]2COC(=O)[C@@H](C)COC(=O)[C@H](C)NC(=O)CC=C[C@H]2C)cc1`, the composite z-score is -0.574 in [1]; 1.03 in experiment [2]; -0.116 in [3]; 0.604 in [4]; 0.192 in experiment [5]; -0.476 in [6]. For the same molecule, the composite z-score in experiment [7] was -0.132; in experiment [9], -0.154; in [10] it was -0.0618; in experiment [11], 0.277; in experiment [15], -0.487; in [17], -0.121. Also, the composite z-score was 1.17 in experiment [18], 0.646 in experiment [19] and -0.0862 in experiment [20]. The z-score in experiment [8] was 0.691 (inactive); in experiment [12], -0.0016 (inactive); in [13] it was -0.838 (inactive); in experiment [14], -0.351 (inactive); in [16] it was 0.147 (inactive).
Take `C#CCCCON=C1C[C@@H](O)[C@@H](O)[C@@H]2[C@@H]3C(=O)N(C4CCCCC4)C(=O)[C@@H]3CC[C@H]12`: the composite z-score in [1] was -0.283; in experiment [2] it was 0.145; in experiment [3], -0.0423; in experiment [4], 0.612; in experiment [5], 0.784; in experiment [6], 0.717. Further, the composite z-score in experiment [7] is 0.793; in experiment [9], 0.346; in experiment [10], -0.0994; in experiment [11], 0.589; in experiment [15], 1; in [17], 0.0103. For the same molecule, the composite z-score was 0.417 in experiment [18], 0.71 in experiment [19] and -0.0842 in [20]. In addition, the z-score in experiment [8] was -0.298 (inactive); in experiment [12], -0.177 (inactive); in experiment [13] it was -0.539 (inactive); in experiment [14], -0.193 (inactive); in experiment [16], 0.318 (inactive).
Turning to `CC(CO)N1C(=O)[C@@H]2C3C(=O)OCCC=C[C@H]3OC23C=CCN(Cn2nnc4ccccc42)C(=O)[C@@H]13` (stereo not given in full), the composite z-score in [1] was 0.634 and 0.0762; in experiment [2] it was -1.37 and 0.709; in experiment [3], -0.187 and -0.0234; in experiment [4] it was 0.0583 and 0.509; in experiment [5] it was -1.7 and -0.0585; in [6], 1.32 and 1.91. In addition, the composite z-score in [7] is 1.5 and 1.48; in experiment [9] it was -0.545 and -0.255; in [10], -0.137 and -0.228; in experiment [11], -0.414 and 0.262; in [15], 0.145 and 3.01; in [17], -0.223 and -0.0882. The composite z-score was -1.78 and 0.0711 in experiment [18]; -0.391 and 0.347 in experiment [19]; -0.203 and -0.0828 in experiment [20]. Moreover, the z-score in [8] was -0.191 (inactive) and 0.519 (inactive); in experiment [12], 1.52 (inactive) and -1.09 (inactive); in experiment [13], 0.102 (inactive) and -0.115 (inactive); in [14], 0.73 (inactive) and -0.0895 (inactive); in [16] it was 0.775 (inactive) and -0.175 (inactive).
In the case of `COCn1c2ccccc2c2nnc(C(C)=O)nc21`, the composite z-score in experiment [1] was -0.401 and -0.253; in experiment [2], 0.416 and -0.0491; in experiment [3], -0.108 and -0.112; in [4], 0.111 and 0.226; in experiment [5], -0.0995 and 0.194; in experiment [6], -0.325 and -0.146. Also, the composite z-score is -0.29 and -0.548 in experiment [7]; 0.252 and -0.0637 in experiment [9]; -0.0994 and 0.0515 in experiment [10]; -0.217 and 0.724 in experiment [11]; -0.0703 and 0.184 in experiment [15]; -0.0702 and -0.0137 in experiment [17]. In addition, the composite z-score is 0.1 and 0.372 in [18]; -0.007 and 0.307 in experiment [19]; -0.0398 and -0.123 in [20]. Moreover, the z-score in experiment [8] is 0.51 (inactive) and 0.697 (inactive); in experiment [12], -0.405 (inactive) and -0.362 (inactive); in [13] it was -0.267 (inactive) and -1.08 (inactive); in experiment [14], -0.189 (inactive) and -0.135 (inactive); in experiment [16], -0.35 (inactive) and -0.768 (inactive).
On to `COC(=O)C1=C(C)N(Cc2ccccc2)C2=C3C(=O)N(c4ccccc4)C(=O)[C@@H]3[C@@](O)(C(=O)OC)C(=O)N2[C@@H]1c1ccccc1`, for which the composite z-score in experiment [1] was -0.302 and -0.483; in [2], 0.205 and 0.642; in experiment [3], -0.118 and -0.137; in [4] it was 0.738 and 0.591; in [5], 0.897 and 1.21; in [6], 0.383 and 0.418. In addition, the composite z-score was 1.02 and 0.99 in [7]; 0.366 and 0.346 in experiment [9]; -0.166 and -0.375 in experiment [10]; 0.345 and 1.13 in experiment [11]; 0.806 and 1.46 in experiment [15]; -0.0736 and -0.0453 in [17]. Moreover, the composite z-score in experiment [18] is 0.608 and 0.455; in experiment [19] it was 0.54 and 1.04; in experiment [20] it was -0.0125 and -0.0534. Further, the z-score in experiment [8] was 0.0445 (inactive) and -1.22 (inactive); in experiment [12], 0.286 (inactive) and -1.22 (inactive); in experiment [13], -1.52 (inactive) and -2.29 (inactive); in [14] it was -1.18 (inactive) and -1.1 (inactive); in experiment [16], 0.117 (inactive) and 1.24 (inactive).
Take `CC(C)CON=C1C[C@@H](O)[C@@H](O)[C@@H]2[C@@H]3C(=O)N(c4cccc(Oc5ccccc5)c4)C(=O)[C@@H]3CC[C@H]12`: the composite z-score in experiment [1] was -0.273; in experiment [2], 0.459; in experiment [3], -0.179; in experiment [4] it was 0.253; in experiment [5], 0.547; in experiment [6], 0.685. Further, the composite z-score in experiment [7] is 0.781; in experiment [9], 0.769; in experiment [10], -0.0645; in experiment [11], 0.973; in experiment [15] it was 0.897; in [17] it was -0.136. Also, the composite z-score was 0.318 in [18], 0.951 in [19] and -0.0549 in experiment [20]. Further, the z-score is -0.423 (inactive) in [8]; 0.097 (inactive) in experiment [12]; 0.561 (inactive) in [13]; -0.54 (inactive) in experiment [14]; 1.04 (inactive) in [16].
As to `CCCCN1CC=CC23O[C@@H]4C=CCCOC(=O)C4[C@H]2C(=O)N(C(C)CO)[C@@H]3C1=O` (stereo not given in full), the composite z-score was 0.385 and 0.252 in experiment [1]; -0.371 and 0.204 in experiment [2]; -0.0753 and -0.135 in experiment [3]; -0.228 and 0.292 in experiment [4]; -0.921 and -0.936 in [5]; 1.1 and 0.324 in experiment [6]. Also, the composite z-score was 0.839 and 1.04 in [7]; -0.337 and 0.104 in experiment [9]; -0.137 and 0.251 in experiment [10]; 0.275 and -0.575 in experiment [11]; 3.12 and -0.0307 in [15]; -0.179 and -0.0421 in experiment [17]. The composite z-score in [18] was -0.72 and -0.244; in experiment [19], -0.391 and -0.4; in experiment [20], -0.221 and 0.0329. Moreover, the z-score is 0.489 (inactive) and -0.469 (inactive) in [8]; -0.601 (inactive) and 1.38 (inactive) in experiment [12]; -0.158 (inactive) and 1.52 (inactive) in experiment [13]; -0.164 (inactive) and 0.868 (inactive) in [14]; -0.164 (inactive) and 0.287 (inactive) in [16].
For `C=C(C)C(=O)OC[C@@H]1CN2[C@@H](CC[C@@H](C)[C@@H]2c2ccc(Br)cc2)C(=O)O1`, the composite z-score in [1] is -0.577; in experiment [2] it was -0.275; in [3], -0.083; in experiment [4], 0.733; in experiment [5] it was 0.636; in experiment [6], 0.776. The composite z-score is 1.1 in experiment [7]; 0.129 in [9]; -0.0645 in [10]; 0.819 in [11]; 1.32 in experiment [15]; -0.247 in [17]. The composite z-score in [18] came out at 0.314; in experiment [19], 0.259; in [20], 0.0251. Moreover, the z-score was -0.889 (inactive) in experiment [8]; -0.792 (inactive) in experiment [12]; -2.7 (inactive) in experiment [13]; -1.52 (inactive) in experiment [14]; 0.53 (inactive) in [16].
